Article PMC10163288
These entries were drawn from the full list. No count for the full screen is at hand.

B1: il2ra_site2_3nfp_normal_mot_HHH_b1_05918_af2_000000127_0001_23_40_H_._HHH_b1_07797_0001_0000400047_0000001_0 (protein)
chain: SSSSSEAEEYLRAALLLAELALREGDEENARRSLELAIQLAEHKGNPELLEELEELLEEINSSSS
B2: il2ra_site1_3nfp_sap_8_mot_119b7766384adbe86006a62bce89dba1_0001_af2_000000092_0001_18_32_H_._HHH_b2_02632_0001_0000300007_0000001_0_0001 (protein)
chain: SSSSDARELLFEAAEILDELAERGDHEELKRFAEEVIEELEELGNRQAARMIRWLVERALSSSSS
B3: il2ra_site2_3nfp_sap_22_mot_HHH_b2_08245_000000023_0001_41_55_H_._HHH_b2_07283_0001_0000300027_0000001_0_0001 (protein)
chain: SSSSDVEERIEELLKEIEELLEKGDPEEAERLLLEVALLAWETGDFEAFAAVTRLLERVQSSSSS
B4: il2ra_site1_2b5i_sap_18_mot_89dc1dc23437faef961419e82e151d9c_0001_af2_000000202_0001_15_32_H_._9f08b0091ee0dae2b2d48aa630d4ec63_0001_1_0001_0000400022_0000001_0 … (protein)
chain: SSSSSIEELLEAMLELAEELIENGNPEEARAILLLARRAARAHGNPEYVKELERLLRELLSSSSS
B5: il2ra_site2_3nfp_normal_mot_HHH_b1_05158_000000192_0001_1_17_H_._HHH_b1_05195_0001_0000600013_0000001_0_af2pred_0001_af2pred (protein)
chain: SSSSSSDSELTFLLILLEALLEEVDDPEIRELLEEALEELREKKDPEIARKVLKEASEYLSSSSS
B6: il2ra_site2_3nfp_sap_26_mot_HHH_b1_00015_000000185_0001_19_35_H_._HHH_b2_06138_0001_0000600047_0000001_0_0001_af2pred_0001_af2pred (protein)
chain: SSSSSSDEEEEVEKLLEEAKHIEDEFELYAVLADAARIAFELKDEELRRLVKEVRHELSSSSSSS
B7: il2ra_site1_1z92_normal_mot_HHH_b1_08597_af2_000000202_0001_42_56_H_._6e12af4a48b4634929ba45889b8be782_0001_0001_0000600034_0000001_0 (protein)
chain: NVEWAIENLERLARLQGNPEVERVLRRVLELLKKNEEEAEEFLEELVRELGDKLLRLLLRMLKTA
B8: il2ra_site1_1z92_sap_14_mot_1581cc1c700002558836ca695aafbf97_0001_1_af2_000000099_0001_17_32_H_._d5167a162c519d043ddc16d89768c28c_0001_1_0001_0000100008_0000001 … (protein)
chain: SLEEEIERALKEAGVPPEEIEAIKRDIRRTQEFGIPPRSIALAVLRALKSHDEELAERVEELLRK
B9: il2ra_site1_1z92_normal_mot_HHH_b2_05238_af2_000000252_0001_38_55_H_._HHH_b1_01495_af2_0002_0000300012_0000001_0_af2pred_0001_af2pred_1 (protein)
chain: SSSSSKEESLELAERAARRAIEAGNERSARRLLKFVIEAAEELGNEELLEELEELLERLESSSSS
B10: il2ra_site2_2erj_sap_29_mot_dcd9809507f71d420582ead1f1e1bbb3_0001_000000226_0001_37_50_H_._HHH_b1_02896_af2_0001_0000500038_0000001_0_0001 (protein)
chain: SSSSSSLHELYELANRLMHALSNGDEELLEELLEELEELAKELQSDTAREIVENIRRRLSSSSSS
B11: il2ra_site1_1z92_sap_17_mot_c66c727fe7b11027095aa3ef302aaf37_0001_000000167_0001_38_52_H_._665b9007e6d0b9979c9b0c82f83b8fcc_0001_0001_0000200023_0000001_0_0001 (protein)
chain: SSSSDSRERIEELAEFLARDIKMTGNPWARRLLELLLEKAEKLGDEELREIIEQLLEELRSSSSS
B12: il2ra_site1_3nfp_sap_16_mot_HHH_b1_00461_af2_000000238_0001_1_17_H_._HHH_b2_08025_0001_0000300024_0000001_0_0001_af2pred_0001_af2pred_swapped (protein)
chain: SSSSSRILRFLEELARKAFERNDKKQLEAILKLIRKAAKQFKDEEVEELLELVEELLKKLSSSSS
B13: il2ra_site2_2erj_normal_mot_HHH_b1_05204_000000269_0001_1_15_H_._HHH_b1_00954_0001_0000200014_0000001_0_1_af2pred_0001_af2pred (protein)
chain: SSSSDLEEELRRLLEELEELVKEGDEKKFMEVALRVAKLVIENNDEEAAKLLLRLLRELRSSSSS
B14: il2ra_site2_2erj_sap_27_mot_HHH_b1_08185_000000063_0001_41_55_H_._HHH_b1_03158_0001_0000300009_0000001_0_0001_af2pred_0001_1_af2pred_swapped (protein)
chain: SSSDAQERAREVLEEVIELLRQGNHEEAKKLLEEAREILEELGDRAAVRLIEAALRLLESLSSSS
B15: il2ra_site2_2erj_sap_22_mot_c2bf78bdce995293a161f7082e24b401_0001_af2_000000082_0001_17_32_H_._HHH_b2_05133_0001_0000600016_0000001_0_0001 (protein)
chain: SSSSDEELHEIFELLSLLLEAIQKGDDELFKKLVEEVRQLIEEKGSPNLREILEWLERHFHSSSS
B16: il2ra_site2_3nfp_normal_mot_HHH_b1_04264_000000089_0001_1_18_H_._332cd829babfe32ea4315b179459513b_0001_1_0001_0000100003_0000001_0 (protein)
chain: SQEVFEVIHKLREEGDPELAISLFALLAELLLHPENEELREKLEELLEIIKKNPEEAREVARKLP
B17: il2ra_site2_2erj_normal_mot_HHH_b1_07741_000000192_0001_1_20_H_._9b1ece5d1ebc94355a99c96473898622_0001_1_af2_0001_0000300001_0000001_0 (protein)
chain: DQEEFLRRAARENPETFIRYAELLAKDAGNPELLKLVEELKEEVEKGEIPPEEAAELVVEVLEEL
B18: il2ra_site2_2erj_sap_23_mot_HHH_b1_06697_000000025_0001_41_54_H_._HHH_b2_03690_0001_0000400021_0000001_0_0001 (protein)
chain: SSSSDYEERVKELLEELRELLEEGDEEKFEELVFEVSQLIFENNDFELFAELTEIFEEFIRSSSS
B19: il2ra_site1_2b5i_normal_mot_HHH_b2_04910_000000118_0001_1_19_H_._HHH_b1_05884_0001_0000500029_0000001_0 (protein)
chain: SSSSSEETRELQELFREADELDRRGNEEEAEEVLREAIELARQAGSRSMLKMLESALKELGSSSS

Target: il2ra, P01589
Experiment: yeast display titration

Chain of il2ra, P01589 (P01589 whole entry): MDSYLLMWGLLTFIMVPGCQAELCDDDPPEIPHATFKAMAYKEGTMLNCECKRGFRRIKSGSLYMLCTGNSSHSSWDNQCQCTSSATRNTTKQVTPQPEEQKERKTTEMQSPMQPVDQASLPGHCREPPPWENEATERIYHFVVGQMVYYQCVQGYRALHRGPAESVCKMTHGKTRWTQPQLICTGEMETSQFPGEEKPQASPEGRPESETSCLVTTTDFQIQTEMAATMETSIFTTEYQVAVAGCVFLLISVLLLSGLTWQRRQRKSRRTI

Apparent Kd, inactive:
B1 no binding seen
B2 no binding seen
B3 no binding seen
B4 no binding seen
B5 no binding seen
B6 no binding seen
B7 > 311 nM
B8 no binding seen
B9 no binding seen
B10 no binding seen
B11 no binding seen
B12 no binding seen
B13 no binding seen
B14 no binding seen
B15 no binding seen
B16 no binding seen
B17 no binding seen
B18 no binding seen
B19 no binding seen
